# Records with an inconclusive call do not appear. Where a structure was tested more than once in an assay, its records may differ in their call. Activity calls are given as the source filed them. Rule for the calls: active = hit-call score of the fitted dose curve at least 0.9, where 1 is the maximum; inconclusive = response in the unintended direction; inactive = score below 0.9.
# Assay: Tanguay_ZF_120hpf_SWIM_legacy: (Legacy) Oregon State University Tanguay Lab 120 Hour Post-fertilization zebrafish Assay for Swim Bladder Malformation (AID 2283654);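 note: swim bladder malformation in each larva scored yes or no under brightfield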
# Method: Tanguay_ZF_120hpf_legacy is a whole embryo, multiplexed endpoint assay using zebrafish larvae exposed for 120 hours post fertilization on a 96-well plate.Tanguay_ZF_120hpf_SWIM_legacy is one of one assay component(s) measured or calculated from the Tanguay_ZF_120hpf_legacy assay. It is designed to make measurements of zebrafish development as detected with brightfield microscopy of developing zebrafish embryos.Data from the assay component Tanguay_ZF_120hpf_SWIM_legacy was analyzed into 1 assay endpoints. This assay endpoint, Tanguay_ZF_120hpf_SWIM_legacy, was analyzed in the positive analysis fitting direction relative to DMSO as the negative control and baseline of activity. Using a type of morphology reporter, gain-of-signal activity can be used to understand changes in developmentals as they relate to the whole embryo. To generalize the intended target to other relatable targets, this assay endpoint is annotated to the zebrafish development intended target family, where the subfamily is swim bladder morphogenesis.
# Zebrafish husbandry: Tropical 5D wild-type adult zebrafish were housed in at an approximate density of 1000 per 100 gallon tank at the Sinnhuber Aquatic Research Laboratory, Oregon State University, Corvallis, OR. Each tank was kept at standard laboratory conditions of 28C on a 14-h light/10-h dark photoperiod in fish water consisting of reverse osmosis water supplemented with a commercially available salt (Instant Ocean). Spawning funnels were placed into the tanks the night prior, and embryos were collected and staged. To increase bioavailability, the chorion was enzymatically removed using pronase (63.6mg/ml, >/= 3.5U/mg, Sigma-Aldrich: P5147) at 4 hours post fertilization (hpf) using a custom automated dechorionator.Chemical exposures: Six hpf dechorionated embryos were placed 1 embryo per well in a 96-well plate prefilled with 90 ul of EM using automated embryo placement systems (AEPS). Ten microliters of each row of dilution plate 2 was added to 2 exposure plates. The final DMSO concentration used was 0.64% (vol/vol). Thirty-two embryos were also exposed to 5uM trimethyltin chloride (positive control). Plates were sealed to prevent evaporation and foil covered to reduce light exposure and kept in a 28C incubator. Embryos were statically exposed until 120 hpf. At 24 hpf, embryos were assessed for photomotor response using a custom photomotor response analysis tool (PRAT) and for developmental toxicity endpoints (MO24: mortality at 24 hpf, DP: developmental progression, SM: spontaneous movement, and NC: notochord distortion). At 120 hpf, locomotor activity was measured using Viewpoint Zebralab and assessed for 18 endpoints. Zebrafish acquisition and analysis program (ZAAP), a custom program designed to inventory, acquire, and manage zebrafish data, was used to collect developmental endpoints as either present or absent (i.e., binary responses were recorded). If mortality occurred for an embryo (at either 24 or 120 hpf), the non-mortality endpoints were not measured.
SMILES,outcome,AC50
CCC(C)(NC(=O)c1cc(Cl)c(C)c(Cl)c1)C(=O)CCl (stereo not given),inactive,
O=S(=O)(O)C(F)(F)C(F)(F)C(F)(F)C(F)(F)C(F)(F)C(F)(F)C(F)(F)C(F)(F)F,inactive,
CNC(=O)Oc1ccccc1OC(C)C,inactive,
CCOCN(C(=O)CCl)c1c(C)cccc1CC,inactive,
COP(=S)(OC)Oc1ccc([N+](=O)[O-])cc1,inactive,
CC[C@H](C)[C@H]1O[C@]2(C=C[C@@H]1C)C[C@@H]1C[C@@H](C/C=C(\C)[C@@H](O[C@H]3C[C@H](OC)[C@@H](O[C@H]4C[C@H](OC)[C@@H](O)[C@H](C)O4)[C@H](C)O3)[C@@H](C)/C=C/C=C3\CO[C@@H]4[C@H](O)C(C)=C[C@@H](C(=O)O1)[C@]34O)O2 (tested in a mixture with another compound),inactive,
CNC(=O)CSP(=S)(OC)OC,inactive,
CC(C)(C)C(O)/C(=C\c1ccc(Cl)cc1Cl)n1cncn1 (stereo not given),inactive,
C#CCN1C(=O)COc2cc(F)c(N3C(=O)C4=C(CCCC4)C3=O)cc21,inactive,
O=C1c2ccccc2C(=O)N1SC(Cl)(Cl)Cl,inactive,
Clc1ccccc1-c1nnc(-c2ccccc2Cl)nn1,inactive,
N#Cc1c(Cl)c(Cl)c(Cl)c(C#N)c1Cl,inactive,
CCC(C)Nc1c([N+](=O)[O-])cc(C(C)(C)C)cc1[N+](=O)[O-] (stereo not given),inactive,
CCc1ccc(C(=O)NN(C(=O)c2cc(C)cc(C)c2)C(C)(C)C)cc1,inactive,
O=S1OCC2C(CO1)C1(Cl)C(Cl)=C(Cl)C2(Cl)C1(Cl)Cl (stereo not given),inactive,
CCCN(CCOc1c(Cl)cc(Cl)cc1Cl)C(=O)n1ccnc1,inactive,
CC1(C)C(C=C(Cl)Cl)C1C(=O)OC(C#N)c1ccc(F)c(Oc2ccccc2)c1 (stereo not given),inactive,
O=C(NC(=O)c1c(F)cccc1F)Nc1ccc(OC(F)(F)C(F)OC(F)(F)F)c(Cl)c1 (stereo not given),inactive,
Oc1ccc(Cl)cc1Cc1ccccc1,inactive,
CN1CSC(=S)N(C)C1,inactive,

SMILES,outcome,AC50
Cc1[nH]c(=O)n(C(C)(C)C)c(=O)c1Cl,inactive,
O=[N+]([O-])c1c(Cl)c(Cl)c(Cl)c(Cl)c1Cl,inactive,
N#CN,inactive,
CCOC1Oc2ccc(OS(C)(=O)=O)cc2C1(C)C (stereo not given),inactive,
CCC(C)(C)C(=O)OC1=C(c2ccc(Cl)cc2Cl)C(=O)OC12CCCCC2,inactive,
CCN(CC)C(=O)SCc1ccc(Cl)cc1,inactive,
COc1nn(CSP(=S)(OC)OC)c(=O)s1,inactive,
OCCOc1ccccc1,inactive,
CCCN(CCC)c1c([N+](=O)[O-])cc(C(F)(F)F)cc1[N+](=O)[O-],inactive,
O=C(O)CCCOc1ccc(Cl)cc1Cl,inactive,
CC(C)OC(=O)Nc1cccc(Cl)c1,inactive,
CC(C)(C)C(O)C(Oc1ccc(Cl)cc1)n1cncn1 (stereo not given),inactive,47.1 µM (active)
COP(=S)(OC)Oc1ccc(SC)c(C)c1,inactive,
O=C(O)C(F)(F)C(F)(F)C(F)(F)C(F)(F)C(F)(F)C(F)(F)C(F)(F)F,inactive,
Oc1cc(Cl)ccc1Oc1ccc(Cl)cc1Cl,inactive,
COP(=O)(OC)OC=C(Cl)Cl,inactive,
CC(C)N(C(=O)COc1nnc(C(F)(F)F)s1)c1ccc(F)cc1,inactive,
ClC1C(Cl)C(Cl)C(Cl)C(Cl)C1Cl (stereo not given),inactive,
CNC(=O)/C=C(\C)OP(=O)(OC)OC,inactive,

# Source: PubChem BioAssay (EPA / NIEHS)
